# Measured values from PubChem BioAssay (NCI).
# This is part of a sample that, as a whole, favours compounds with a hit. Of some 79,000 tested, about 15% had one in any assay. A number with no mark means an inactive call. The source made the active and inactive calls. No stated cut-off is given here; in the data, active means growth inhibition above about 70%; inactive means the rest.
# Experiments:
# [1] = NCI Yeast Anticancer Drug Screen. Data for the rad52 strain (AID 147);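 further: 0% = growth of vehicle-treated control cultures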; settings: S. cerevisiae rad52 mutant growth inhibition, hits give high values
# Outline: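 Compounds are applied to a genetically defined yeast strain lacking normal DNA damage repair, and inhibition of growth is expressed relative to cultures given vehicle only.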
# [2] = NCI Yeast Anticancer Drug Screen. Data for the wt1 strain (AID 149);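 further: 0% = growth of vehicle-treated wt1 cultures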; settings: S. cerevisiae wt1 strain (SPY 50644) growth inhibition, hits give high values
# Outline: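 Vehicle-normalised growth inhibition; strain wt1; compound exposure.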
# [3] = NCI Yeast Anticancer Drug Screen. Data for the rad50EPP+ strain (AID 151);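 further: 0% = growth of vehicle-treated control cultures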; settings: S. cerevisiae rad50 mutant strain, hits give high values
# Outline: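 Compounds were applied to the rad50EPP+ yeast strain, which bears a defined DNA repair alteration, and growth inhibition was determined relative to vehicle-treated cultures.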
# [4] = NCI Yeast Anticancer Drug Screen. Data for the mgt1 strain (AID 153); settings: S. cerevisiae mgt1 mutant growth inhibition, hits give high values
# Outline: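 Strain: mgt1 yeast, one of a set carrying defined DNA damage repair or cell cycle control alterations. Compound-treated growth compared with vehicle.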
# [5] = NCI Yeast Anticancer Drug Screen. Data for the rad50 strain (AID 155);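 further: 0% = growth of vehicle-only cultures of the same strain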; settings: S. cerevisiae rad50 strain growth inhibition, hits give high values
# Outline: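 A DNA repair-deficient yeast mutant serves as the test organism; compound-induced growth inhibition is calculated against vehicle-treated cells.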
# [6] = NCI Yeast Anticancer Drug Screen. Data for the mec2-1 strain (AID 157); settings: S. cerevisiae mec2-1 strain, hits give high values
# Outline: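 Strain: mec2-1 (DNA repair/cell cycle alteration). Compound exposure, then growth measured; inhibition expressed relative to vehicle.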
# [7] = NCI Yeast Anticancer Drug Screen. Data for the rad14 strain (AID 159);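 further: 0% = growth of vehicle-treated control cultures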; settings: S. cerevisiae rad14 strain growth inhibition, hits give high values
# Outline: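 Vehicle-treated cultures served as the baseline for growth inhibition of a DNA repair-mutant yeast strain exposed to each compound.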
# [8] = NCI Yeast Anticancer Drug Screen. Data for the sgs1 mgt1 strain (AID 161);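 further: 0% = growth of cultures given vehicle only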; settings: S. cerevisiae sgs1 mgt1 strain, hits give high values
# Outline: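 Inhibition of yeast growth, normalised to vehicle-treated controls, is reported for a strain bearing genetic alterations in DNA damage repair.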
# [9] = NCI Yeast Anticancer Drug Screen. Data for the CLN2oe strain (AID 163);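 further: 0% = growth of vehicle-only control cultures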; settings: S. cerevisiae CLN2oe strain, hits give high values
# Outline: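 Growth of a genetically modified yeast strain is measured after compound exposure and compared with cultures given vehicle alone.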
# [10] = NCI Yeast Anticancer Drug Screen. Data for the cln2 rad14 strain (AID 165);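 further: 0% = growth equal to vehicle treated cultures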; settings: S. cerevisiae cln2 rad14 strain, hits give high values
# Outline: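 Compounds are applied to the cln2 rad14 yeast strain, and growth is then compared with that of vehicle-treated cultures to give inhibition.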
# [11] = NCI Yeast Anticancer Drug Screen. Data for the bub3 strain (AID 167); settings: S. cerevisiae bub3 mutant strain, hits give high values
# Outline: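 Inhibition values come from growth of compound-treated mutant yeast normalised to vehicle-treated controls.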
# [12] = NCI Yeast Anticancer Drug Screen. Data for the wt2 strain (AID 169);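 further: 0% = growth of vehicle-treated yeast cultures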; settings: S. cerevisiae wt2 strain growth inhibition, hits give high values
# Outline: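 This strain belongs to a panel of yeast strains with defined genetic alterations in DNA damage repair or cell cycle control. Compounds are applied, and growth inhibition is measured against vehicle-treated cultures.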
# [13] = NCI Yeast Anticancer Drug Screen. Data for the mlh1 strain (AID 171);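 further: 0% = growth of vehicle-treated control cultures of the same strain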; settings: S. cerevisiae mlh1 strain growth inhibition, hits give high values
# Outline: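 Growth of the mutant yeast strain after compound exposure, expressed as inhibition relative to vehicle-only controls.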
# [14] = NCI Yeast Anticancer Drug Screen. Data for the mlh1 rad18 strain (AID 175); settings: S. cerevisiae mlh1 rad18 strain growth inhibition, hits give high values
# Outline: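 Read-out is yeast growth inhibition, calculated against vehicle-only controls. The compound was applied to a strain engineered with DNA damage repair alterations.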
# [15] = NCI Yeast Anticancer Drug Screen. Data for the rad18 strain (AID 177); settings: S. cerevisiae rad18 mutant growth inhibition, hits give high values
# Outline: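 Growth of the mutant yeast strain after compound exposure, normalised to vehicle-only cultures.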
# [16] = at 5.0 µM (retest, dose inferred, filed as 0.5)
# [17] = at 50.0 µM (retest, dose inferred, filed as 5.0)
smiles,measurement,setting,value
CCOC(=O)c1ccc(NC(=O)O/N=C(/Cl)C(C)C)cc1,growth inhibition,[1]; at 1.2 µM,-2%
same,growth inhibition,[1]; at 3.7 µM,3%
same,growth inhibition,[1]; at 11.0 µM,14%
same,growth inhibition,[1]; at 33.0 µM,58%
same,growth inhibition,[1]; at 100.0 µM,98% (active)
same,growth inhibition,[2]; at 1.2 µM,-1%
same,growth inhibition,[2]; at 3.7 µM,-6%
same,growth inhibition,[2]; at 11.0 µM,-11%
same,growth inhibition,[2]; at 33.0 µM,-14%
same,growth inhibition,[2]; at 100.0 µM,97% (active)
same,growth inhibition,[3]; at 1.2 µM,1%
same,growth inhibition,[3]; at 3.7 µM,8%
same,growth inhibition,[3]; at 11.0 µM,22%
same,growth inhibition,[3]; at 33.0 µM,44%
same,growth inhibition,[3]; at 100.0 µM,87% (active)
same,growth inhibition,[4]; at 1.2 µM,-3%
same,growth inhibition,[4]; at 3.7 µM,-7%
same,growth inhibition,[4]; at 11.0 µM,-5%
same,growth inhibition,[4]; at 33.0 µM,73% (active)
same,growth inhibition,[4]; at 100.0 µM,99% (active)
same,growth inhibition,[5]; at 1.2 µM,-1%
same,growth inhibition,[5]; at 3.7 µM,4%
same,growth inhibition,[5]; [16],5%
same,growth inhibition,[5]; at 11.0 µM,7%
same,growth inhibition,[5]; at 33.0 µM,48%
same,growth inhibition,[5]; [17],92% (active)
same,growth inhibition,[5]; at 50.0 µM,55.4%
same,growth inhibition,[5]; at 100.0 µM,98% (active)
same,growth inhibition,[6]; at 1.2 µM,1%
same,growth inhibition,[6]; at 3.7 µM,1%
same,growth inhibition,[6]; [16],-19%
same,growth inhibition,[6]; at 11.0 µM,3%
same,growth inhibition,[6]; at 33.0 µM,45%
same,growth inhibition,[6]; [17],95% (active)
same,growth inhibition,[6]; at 50.0 µM,85.5% (active)
same,growth inhibition,[6]; at 100.0 µM,99% (active)
same,growth inhibition,[7]; at 1.2 µM,-4%
same,growth inhibition,[7]; at 3.7 µM,-5%
same,growth inhibition,[7]; at 11.0 µM,-2%
same,growth inhibition,[7]; at 33.0 µM,2%
same,growth inhibition,[7]; at 100.0 µM,99% (active)
same,growth inhibition,[8]; [16],-12%
same,growth inhibition,[8]; [17],98% (active)
same,growth inhibition,[8]; at 50.0 µM,81.8% (active)
same,growth inhibition,[9]; at 1.2 µM,-2%
same,growth inhibition,[9]; at 3.7 µM,2%
same,growth inhibition,[9]; at 11.0 µM,-5%
same,growth inhibition,[9]; at 33.0 µM,-22%
same,growth inhibition,[9]; at 100.0 µM,97% (active)
same,growth inhibition,[10]; [16],17%
same,growth inhibition,[10]; [17],87% (active)
same,growth inhibition,[10]; at 50.0 µM,63.4%
same,growth inhibition,[11]; at 1.2 µM,9%
same,growth inhibition,[11]; at 3.7 µM,18%
same,growth inhibition,[11]; [16],-7%
same,growth inhibition,[11]; at 11.0 µM,28%
same,growth inhibition,[11]; at 33.0 µM,55%
same,growth inhibition,[11]; [17],97% (active)
same,growth inhibition,[11]; at 50.0 µM,76.6% (active)
same,growth inhibition,[11]; at 100.0 µM,98% (active)
same,growth inhibition,[12]; at 1.2 µM,-4%
same,growth inhibition,[12]; at 3.7 µM,-8%
same,growth inhibition,[12]; at 11.0 µM,10%
same,growth inhibition,[12]; at 33.0 µM,91% (active)
same,growth inhibition,[12]; at 100.0 µM,99% (active)
same,growth inhibition,[13]; at 1.2 µM,-6%
same,growth inhibition,[13]; at 3.7 µM,-4%
same,growth inhibition,[13]; at 11.0 µM,-4%
same,growth inhibition,[13]; at 33.0 µM,84% (active)
same,growth inhibition,[13]; at 100.0 µM,99% (active)
same,growth inhibition,[14]; [16],-7%
same,growth inhibition,[14]; [17],95% (active)
same,growth inhibition,[14]; at 50.0 µM,69.1%
same,growth inhibition,[15]; at 1.2 µM,-5%
same,growth inhibition,[15]; at 3.7 µM,-5%
same,growth inhibition,[15]; at 11.0 µM,-1%
same,growth inhibition,[15]; at 33.0 µM,12%
same,growth inhibition,[15]; at 100.0 µM,98% (active)
CCn1c(O)c(C=Nc2ccccc2)s/c1=N/Nc1nc(-c2ccccc2)cs1,growth inhibition,[1]; at 1.2 µM,12%
same,growth inhibition,[1]; at 3.7 µM,5%
same,growth inhibition,[1]; at 11.0 µM,10%
same,growth inhibition,[1]; at 33.0 µM,4%
same,growth inhibition,[1]; at 100.0 µM,20%
same,growth inhibition,[2]; at 1.2 µM,-87%
same,growth inhibition,[2]; at 3.7 µM,-1%
same,growth inhibition,[2]; at 11.0 µM,0%
same,growth inhibition,[2]; at 33.0 µM,0%
same,growth inhibition,[2]; at 100.0 µM,-3%
same,growth inhibition,[3]; at 1.2 µM,7%
same,growth inhibition,[3]; at 3.7 µM,19%
same,growth inhibition,[3]; at 11.0 µM,32%
same,growth inhibition,[3]; at 33.0 µM,54%
same,growth inhibition,[3]; at 100.0 µM,74% (active)
same,growth inhibition,[4]; at 1.2 µM,0%
same,growth inhibition,[4]; at 3.7 µM,10%
same,growth inhibition,[4]; at 11.0 µM,18%
same,growth inhibition,[4]; at 33.0 µM,21%
same,growth inhibition,[4]; at 100.0 µM,24%
same,growth inhibition,[5]; at 1.2 µM,-2%
same,growth inhibition,[5]; at 3.7 µM,6%
same,growth inhibition,[5]; [16],-12%
same,growth inhibition,[5]; at 11.0 µM,14%
same,growth inhibition,[5]; at 33.0 µM,15%
same,growth inhibition,[5]; [17],12%
same,growth inhibition,[5]; at 50.0 µM,41.7%
same,growth inhibition,[5]; at 100.0 µM,11%
same,growth inhibition,[6]; at 1.2 µM,-6%
same,growth inhibition,[6]; at 3.7 µM,-1%
same,growth inhibition,[6]; [16],-25%
same,growth inhibition,[6]; at 11.0 µM,-1%
same,growth inhibition,[6]; at 33.0 µM,-1%
same,growth inhibition,[6]; [17],11%
same,growth inhibition,[6]; at 50.0 µM,23.8%
same,growth inhibition,[6]; at 100.0 µM,2%
same,growth inhibition,[7]; at 1.2 µM,0%
same,growth inhibition,[7]; at 3.7 µM,6%
same,growth inhibition,[7]; at 11.0 µM,9%
same,growth inhibition,[7]; at 33.0 µM,7%
same,growth inhibition,[7]; at 100.0 µM,1%
same,growth inhibition,[8]; [16],-7%
same,growth inhibition,[8]; [17],27%
same,growth inhibition,[8]; at 50.0 µM,43.5%
same,growth inhibition,[9]; at 1.2 µM,-6%
same,growth inhibition,[9]; at 3.7 µM,-11%
same,growth inhibition,[9]; at 11.0 µM,-7%
same,growth inhibition,[9]; at 33.0 µM,-9%
same,growth inhibition,[9]; at 100.0 µM,17%
same,growth inhibition,[10]; [16],-1%
same,growth inhibition,[10]; [17],15%
same,growth inhibition,[10]; at 50.0 µM,25.3%
same,growth inhibition,[11]; at 1.2 µM,-5%
same,growth inhibition,[11]; at 3.7 µM,-3%
same,growth inhibition,[11]; [16],-14%
same,growth inhibition,[11]; at 11.0 µM,-4%
same,growth inhibition,[11]; at 33.0 µM,12%
same,growth inhibition,[11]; [17],74% (active)
same,growth inhibition,[11]; at 50.0 µM,75.5% (active)
same,growth inhibition,[11]; at 100.0 µM,50%
